Measurements taken from the supplement of paper PMC11732987, “Enantioselective OTUD7B fragment discovery through chemoproteomics screening and high-throughput optimisation” (Communications Chemistry, 2025).

Legend:
Assay in all cases: log2 ratio of Biotin-Ahx-Ub-VS probe labelling (fragment/DMSO); higher = less target engagement (more negative = stronger competition), active = hit call of the paper (q ≤ 0.05, log2 ratio ≤ -1)
Conditions in all cases: compound concentration: 200 uM; treatment time: 3 h
USP34 = USP34 (UniProt Q70CQ2)
Outline: (§1)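 Labelled DUBs from HEK293T lysate were NeutrAvidin-enriched, digested with LysC and trypsin, and run by diaPASEF LC-MS/MS. Before that, each 495 µg sample in Tris/CHAPS/IGEPAL buffer with protease inhibitors was treated in triplicate with fragment at 200 µM or vehicle for 3 h, then with Biotin-Ahx-Ub-VS at 0.5 µM final for 1 h. Values are average log2 ratios of fragment over vehicle by unpaired t-test, based on global-median-normalised Spectronaut label-free quantities from proteins with ≥2 unique peptides.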

USP36 = biological target: T1, USP36 (UniProt Q9P275)
T1 sequence (whole entry): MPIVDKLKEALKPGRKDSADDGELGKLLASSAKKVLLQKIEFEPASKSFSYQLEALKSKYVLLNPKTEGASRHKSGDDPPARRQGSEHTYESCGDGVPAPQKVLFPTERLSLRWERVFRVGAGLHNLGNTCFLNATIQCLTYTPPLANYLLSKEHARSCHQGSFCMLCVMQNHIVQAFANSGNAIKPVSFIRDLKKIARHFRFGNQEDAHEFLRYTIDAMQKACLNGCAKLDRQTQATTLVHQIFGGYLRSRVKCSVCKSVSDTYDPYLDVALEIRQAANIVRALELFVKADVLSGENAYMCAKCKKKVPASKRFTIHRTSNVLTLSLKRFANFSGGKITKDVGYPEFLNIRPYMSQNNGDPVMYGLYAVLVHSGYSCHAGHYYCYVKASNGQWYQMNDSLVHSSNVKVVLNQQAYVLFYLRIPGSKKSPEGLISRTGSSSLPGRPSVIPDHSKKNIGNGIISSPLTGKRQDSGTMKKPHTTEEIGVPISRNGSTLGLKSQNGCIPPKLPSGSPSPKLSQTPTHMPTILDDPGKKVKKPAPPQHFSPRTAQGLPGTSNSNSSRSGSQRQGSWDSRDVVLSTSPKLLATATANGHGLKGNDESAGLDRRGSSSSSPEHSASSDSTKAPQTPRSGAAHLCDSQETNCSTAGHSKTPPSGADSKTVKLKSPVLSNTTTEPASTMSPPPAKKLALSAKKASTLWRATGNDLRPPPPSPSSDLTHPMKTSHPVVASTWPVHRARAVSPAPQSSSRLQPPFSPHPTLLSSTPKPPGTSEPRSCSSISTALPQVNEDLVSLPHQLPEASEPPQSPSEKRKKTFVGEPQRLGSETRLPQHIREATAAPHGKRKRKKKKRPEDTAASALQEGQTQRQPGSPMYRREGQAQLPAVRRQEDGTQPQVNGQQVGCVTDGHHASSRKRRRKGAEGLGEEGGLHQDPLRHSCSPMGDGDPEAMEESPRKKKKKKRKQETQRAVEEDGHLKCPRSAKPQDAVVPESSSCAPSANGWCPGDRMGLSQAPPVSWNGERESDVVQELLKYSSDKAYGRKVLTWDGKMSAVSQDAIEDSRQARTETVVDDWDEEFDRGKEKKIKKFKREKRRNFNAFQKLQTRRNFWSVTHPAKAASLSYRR
Outline: as §1

USP38 = biological target: T2, USP38 (UniProt Q8NB14)
T2 sequence (whole entry): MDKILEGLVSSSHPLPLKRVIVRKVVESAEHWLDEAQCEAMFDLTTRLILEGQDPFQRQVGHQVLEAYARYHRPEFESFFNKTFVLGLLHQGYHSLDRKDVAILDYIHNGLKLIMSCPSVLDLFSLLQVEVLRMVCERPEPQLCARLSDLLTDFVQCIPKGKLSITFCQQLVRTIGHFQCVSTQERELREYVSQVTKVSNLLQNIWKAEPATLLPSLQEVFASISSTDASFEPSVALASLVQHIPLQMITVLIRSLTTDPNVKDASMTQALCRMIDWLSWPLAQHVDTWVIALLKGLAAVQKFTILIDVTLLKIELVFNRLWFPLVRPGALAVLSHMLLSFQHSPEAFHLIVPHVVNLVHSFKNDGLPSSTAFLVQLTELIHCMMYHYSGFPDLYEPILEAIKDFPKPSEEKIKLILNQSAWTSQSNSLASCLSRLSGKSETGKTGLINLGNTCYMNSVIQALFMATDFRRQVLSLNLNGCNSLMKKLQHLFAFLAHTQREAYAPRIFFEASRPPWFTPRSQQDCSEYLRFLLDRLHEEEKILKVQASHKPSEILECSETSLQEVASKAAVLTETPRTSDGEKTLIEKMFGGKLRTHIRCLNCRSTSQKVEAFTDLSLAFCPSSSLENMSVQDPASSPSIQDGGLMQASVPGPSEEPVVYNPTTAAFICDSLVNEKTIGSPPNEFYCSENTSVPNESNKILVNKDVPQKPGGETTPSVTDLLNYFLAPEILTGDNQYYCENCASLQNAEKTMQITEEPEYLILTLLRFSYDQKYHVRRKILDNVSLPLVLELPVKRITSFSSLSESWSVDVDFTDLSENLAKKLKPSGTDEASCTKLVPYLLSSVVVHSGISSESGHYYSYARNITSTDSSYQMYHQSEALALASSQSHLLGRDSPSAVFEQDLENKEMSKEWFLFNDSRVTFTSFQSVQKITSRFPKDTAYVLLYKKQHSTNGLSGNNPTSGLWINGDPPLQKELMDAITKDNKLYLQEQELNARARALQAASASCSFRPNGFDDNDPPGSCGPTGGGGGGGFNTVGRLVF
Outline: as §1

USP39 = biological target: T3, USP39 (UniProt Q53GS9)
T3 sequence (whole entry): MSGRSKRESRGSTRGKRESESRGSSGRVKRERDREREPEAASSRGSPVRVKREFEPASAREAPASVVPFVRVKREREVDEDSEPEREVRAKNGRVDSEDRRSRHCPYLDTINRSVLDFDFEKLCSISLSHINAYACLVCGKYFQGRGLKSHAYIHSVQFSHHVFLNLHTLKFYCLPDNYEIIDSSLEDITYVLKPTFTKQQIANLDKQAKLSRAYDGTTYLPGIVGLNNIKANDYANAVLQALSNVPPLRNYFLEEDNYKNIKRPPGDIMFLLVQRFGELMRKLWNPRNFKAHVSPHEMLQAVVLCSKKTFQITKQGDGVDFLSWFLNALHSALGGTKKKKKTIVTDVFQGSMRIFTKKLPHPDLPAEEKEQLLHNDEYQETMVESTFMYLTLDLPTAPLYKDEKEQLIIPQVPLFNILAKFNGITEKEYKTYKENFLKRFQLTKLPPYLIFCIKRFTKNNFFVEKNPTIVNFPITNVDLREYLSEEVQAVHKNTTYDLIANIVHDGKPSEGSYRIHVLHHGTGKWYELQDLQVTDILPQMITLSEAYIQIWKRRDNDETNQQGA
Outline: as §1

USP4 = biological target: T4, USP4 (UniProt Q13107)
T4 sequence (whole entry): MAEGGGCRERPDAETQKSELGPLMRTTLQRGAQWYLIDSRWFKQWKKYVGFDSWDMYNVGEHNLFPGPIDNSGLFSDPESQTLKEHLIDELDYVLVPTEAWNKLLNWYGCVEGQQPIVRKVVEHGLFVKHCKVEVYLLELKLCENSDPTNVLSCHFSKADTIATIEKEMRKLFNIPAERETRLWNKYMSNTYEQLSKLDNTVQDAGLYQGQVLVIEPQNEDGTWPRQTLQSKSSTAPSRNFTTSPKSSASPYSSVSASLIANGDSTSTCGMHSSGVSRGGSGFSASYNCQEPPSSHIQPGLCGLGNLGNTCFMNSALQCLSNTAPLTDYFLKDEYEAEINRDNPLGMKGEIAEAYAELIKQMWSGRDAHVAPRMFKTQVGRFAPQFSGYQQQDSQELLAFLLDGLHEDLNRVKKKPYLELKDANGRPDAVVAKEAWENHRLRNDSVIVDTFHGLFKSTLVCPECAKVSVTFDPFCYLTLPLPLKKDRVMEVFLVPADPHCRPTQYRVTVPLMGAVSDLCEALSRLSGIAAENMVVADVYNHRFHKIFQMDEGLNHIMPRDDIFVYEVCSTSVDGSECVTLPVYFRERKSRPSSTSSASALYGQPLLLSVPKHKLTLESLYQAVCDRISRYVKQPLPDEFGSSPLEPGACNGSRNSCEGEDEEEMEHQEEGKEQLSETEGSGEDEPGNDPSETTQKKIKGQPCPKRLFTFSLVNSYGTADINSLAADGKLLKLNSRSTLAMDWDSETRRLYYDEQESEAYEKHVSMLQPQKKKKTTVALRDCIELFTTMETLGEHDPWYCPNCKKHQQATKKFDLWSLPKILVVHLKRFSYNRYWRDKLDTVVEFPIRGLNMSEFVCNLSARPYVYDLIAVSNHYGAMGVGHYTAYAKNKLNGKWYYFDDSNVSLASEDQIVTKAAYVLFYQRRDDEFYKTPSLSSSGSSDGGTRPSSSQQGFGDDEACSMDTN
Outline: as §1

Measured: log2 ratio of Biotin-Ahx-Ub-VS probe labelling

USP34, sequence (Q70CQ2 whole entry, the tested form may be a part): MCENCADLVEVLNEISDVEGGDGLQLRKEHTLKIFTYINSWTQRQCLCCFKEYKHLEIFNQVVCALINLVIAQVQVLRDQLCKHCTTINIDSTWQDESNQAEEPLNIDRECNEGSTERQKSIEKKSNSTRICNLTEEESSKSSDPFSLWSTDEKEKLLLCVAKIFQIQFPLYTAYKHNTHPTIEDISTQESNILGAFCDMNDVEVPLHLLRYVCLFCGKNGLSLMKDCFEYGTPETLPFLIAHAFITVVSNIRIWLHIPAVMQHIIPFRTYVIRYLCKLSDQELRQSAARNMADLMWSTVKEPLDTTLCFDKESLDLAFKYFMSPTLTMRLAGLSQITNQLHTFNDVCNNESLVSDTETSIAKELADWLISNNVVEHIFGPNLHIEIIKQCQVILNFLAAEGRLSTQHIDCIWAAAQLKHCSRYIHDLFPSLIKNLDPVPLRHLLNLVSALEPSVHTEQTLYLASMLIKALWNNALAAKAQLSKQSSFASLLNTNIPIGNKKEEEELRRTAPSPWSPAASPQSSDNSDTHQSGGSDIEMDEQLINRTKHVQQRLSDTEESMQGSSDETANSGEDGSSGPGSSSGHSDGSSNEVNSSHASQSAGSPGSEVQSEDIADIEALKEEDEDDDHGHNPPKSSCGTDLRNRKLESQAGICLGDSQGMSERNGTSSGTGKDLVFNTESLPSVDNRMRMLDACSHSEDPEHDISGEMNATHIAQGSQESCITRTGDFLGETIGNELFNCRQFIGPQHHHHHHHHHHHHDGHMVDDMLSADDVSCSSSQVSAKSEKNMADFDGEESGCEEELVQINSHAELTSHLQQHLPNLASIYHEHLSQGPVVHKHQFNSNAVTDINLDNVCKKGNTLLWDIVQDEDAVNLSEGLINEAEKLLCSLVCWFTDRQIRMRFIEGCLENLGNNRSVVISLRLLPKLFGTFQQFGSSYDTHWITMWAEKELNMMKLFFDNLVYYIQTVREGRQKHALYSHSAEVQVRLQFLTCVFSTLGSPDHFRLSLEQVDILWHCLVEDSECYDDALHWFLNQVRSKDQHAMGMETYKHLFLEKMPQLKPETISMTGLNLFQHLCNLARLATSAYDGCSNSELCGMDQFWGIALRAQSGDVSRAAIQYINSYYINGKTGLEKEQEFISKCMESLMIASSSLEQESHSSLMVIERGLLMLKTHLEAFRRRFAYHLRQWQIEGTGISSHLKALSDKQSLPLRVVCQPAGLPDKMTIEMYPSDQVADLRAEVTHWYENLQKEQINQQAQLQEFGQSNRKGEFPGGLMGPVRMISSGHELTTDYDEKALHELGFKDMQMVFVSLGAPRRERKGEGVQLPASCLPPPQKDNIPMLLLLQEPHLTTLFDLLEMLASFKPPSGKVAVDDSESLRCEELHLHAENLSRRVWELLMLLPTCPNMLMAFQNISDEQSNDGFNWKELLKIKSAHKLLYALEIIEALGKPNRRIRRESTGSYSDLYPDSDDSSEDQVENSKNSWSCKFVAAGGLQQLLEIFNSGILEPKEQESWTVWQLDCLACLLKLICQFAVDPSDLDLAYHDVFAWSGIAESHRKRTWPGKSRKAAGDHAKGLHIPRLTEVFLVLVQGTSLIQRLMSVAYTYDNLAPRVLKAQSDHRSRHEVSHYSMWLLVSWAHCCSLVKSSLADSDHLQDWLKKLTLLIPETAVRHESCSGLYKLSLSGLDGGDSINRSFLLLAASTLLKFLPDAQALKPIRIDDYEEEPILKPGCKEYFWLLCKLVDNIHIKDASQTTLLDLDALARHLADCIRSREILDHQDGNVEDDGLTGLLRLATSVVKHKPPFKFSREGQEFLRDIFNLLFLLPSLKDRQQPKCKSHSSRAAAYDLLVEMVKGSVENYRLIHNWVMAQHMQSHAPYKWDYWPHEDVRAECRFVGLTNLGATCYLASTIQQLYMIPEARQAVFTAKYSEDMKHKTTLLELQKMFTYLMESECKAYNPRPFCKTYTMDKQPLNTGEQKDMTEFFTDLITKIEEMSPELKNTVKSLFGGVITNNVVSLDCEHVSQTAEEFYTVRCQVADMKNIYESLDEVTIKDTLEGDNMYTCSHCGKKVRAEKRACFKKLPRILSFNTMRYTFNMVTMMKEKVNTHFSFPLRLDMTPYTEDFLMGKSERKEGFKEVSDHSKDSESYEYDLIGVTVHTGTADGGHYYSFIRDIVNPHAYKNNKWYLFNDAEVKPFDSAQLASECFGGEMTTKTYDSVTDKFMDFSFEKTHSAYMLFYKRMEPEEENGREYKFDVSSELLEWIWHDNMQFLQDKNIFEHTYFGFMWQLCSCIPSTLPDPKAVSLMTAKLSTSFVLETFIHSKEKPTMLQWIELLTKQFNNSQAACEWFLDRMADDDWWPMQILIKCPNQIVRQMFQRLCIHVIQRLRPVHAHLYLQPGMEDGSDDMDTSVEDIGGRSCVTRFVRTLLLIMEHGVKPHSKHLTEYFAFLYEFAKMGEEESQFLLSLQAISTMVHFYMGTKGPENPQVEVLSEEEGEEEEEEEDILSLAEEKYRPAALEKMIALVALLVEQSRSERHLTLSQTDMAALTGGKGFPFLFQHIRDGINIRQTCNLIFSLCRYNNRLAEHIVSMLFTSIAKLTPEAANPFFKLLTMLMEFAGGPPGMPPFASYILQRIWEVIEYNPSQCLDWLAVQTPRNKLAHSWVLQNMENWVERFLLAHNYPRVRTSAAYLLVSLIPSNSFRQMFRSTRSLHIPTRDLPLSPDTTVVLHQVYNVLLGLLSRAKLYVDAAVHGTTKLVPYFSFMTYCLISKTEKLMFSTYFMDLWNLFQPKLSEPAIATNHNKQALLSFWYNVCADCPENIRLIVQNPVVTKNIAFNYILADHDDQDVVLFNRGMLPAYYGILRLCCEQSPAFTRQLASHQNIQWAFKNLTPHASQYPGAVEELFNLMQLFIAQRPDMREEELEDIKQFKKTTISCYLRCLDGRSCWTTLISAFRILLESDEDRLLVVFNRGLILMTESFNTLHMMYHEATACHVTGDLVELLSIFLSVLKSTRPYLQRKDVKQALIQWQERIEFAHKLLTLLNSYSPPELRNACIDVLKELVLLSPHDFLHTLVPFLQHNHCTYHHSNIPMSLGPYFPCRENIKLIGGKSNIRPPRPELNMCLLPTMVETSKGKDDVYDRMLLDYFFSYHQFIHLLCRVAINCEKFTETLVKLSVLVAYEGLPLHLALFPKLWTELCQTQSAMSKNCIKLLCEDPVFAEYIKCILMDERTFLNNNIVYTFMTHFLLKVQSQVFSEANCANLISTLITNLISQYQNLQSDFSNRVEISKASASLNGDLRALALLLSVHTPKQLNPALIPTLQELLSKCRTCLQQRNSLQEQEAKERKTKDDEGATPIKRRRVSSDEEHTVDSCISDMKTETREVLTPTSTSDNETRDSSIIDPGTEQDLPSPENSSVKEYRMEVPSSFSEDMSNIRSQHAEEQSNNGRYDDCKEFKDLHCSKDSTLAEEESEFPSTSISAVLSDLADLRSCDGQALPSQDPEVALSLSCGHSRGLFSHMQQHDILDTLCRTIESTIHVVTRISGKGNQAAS

CC(=O)C1CCCCN1C(=O)CCl (stereo not given)
inactive: USP34 -0.216 | USP36 -0.0205 | USP38 -0.0979 | USP39 -0.37 | USP4 -0.0834
